PubChem BioAssay (NCATS)
A number with no mark means an inactive call. Calls follow the shape of the dose curve; as a rule, active = well fitted curve in the direction sought with a large enough effect; inconclusive = small, poorly fitted or top-dose-only effect, or another doubt; inactive = no such curve, though single readings can be large or run the other way.

Target: Hexokinase-4 (Homo sapiens) + Glucokinase regulatory protein (Homo sapiens) (UniProt P35557+Q14397)
Assay: qHTS assay for inhibitors of recombinant human GCK-GKRP interaction: Diaphorase-coupled assay (AID 743205)
Conditions: G6PDH/diaphorase resorufin fluorescence; series mostly up to 57.5 µM; activity change, positive = activation: at the top concentration
From the text: Glucokinase (GCK) is a glucose sensor in hepatocytes and pancreatic beta-cells. Hepatic GCK is regulated by glucokinase regulatory protein (GKRP), which is predominantly localized to the liver. GKRP binds to GCK inhibiting its activity in the fasting state while in the presence of glucose the GKRP is displaced. There is an additional layer of regulation by fructose 1-phosphate and fructose 6-phosphate, which inhibit and enhance the GCK-GKRP interaction, respectively. GCK plays a role in glucose homeostasis and there is an interest in the development of strategies to activate GCK to lower blood glucose levels in type 2 diabetes. To date the majority of effort has focused on direct activation of GCK and the assays developed herein look to activate GCK by inhibiting its binding to GKRP. A compound that inhibits the interaction of GCK with GKRP could be important for the treatment of diabetes and can also be used as a tool compound to further elucidate GCK-GKRP biology. To that end, we have developed a sensitive HTS biochemical assay where in GCK activity is coupled to G6PDH and Diaphorase to interrogate the GCK-GKRP interaction. This assay was screened against a small compound library to look for modulators of activity.
2 uL of substrate (columns 1-48) are dispensed into Greiner, black solid-bottom 1536-well assay plates. Compounds (23 nL) are then transferred via Kalypsys pin tool equipped with 1536-pin array (10 nL slotted pins, V&P Scientific, San Diego, CA). The library compounds are in columns 5-48 and columns 1-4 serve as controls with DMSO in columns 1 and 3 and 26 mM 1:1.5 fold serial of gluckokinase activator (GKA-EMD) in column 2 and 26 mM of the glucokinase activator (GKA-EMD) in column 4. Following addition of compound and a 20 minute incubation, 1 uL of enzyme mix (GST-GCK, FLAG-GKRP and diaphorase) is added to columns 1, 2, 4-48 and 1 uL of no enzyme mix (FLAG-GKRP and diaphorase) is added to column 3 and the fluorescent product resorufin generated from resazurin was monitored on a Viewlux (PerkinElmer, Shelton, CT, USA) with excitation at 525 nm and emission at 590 nm in kinetic mode where the plate was read every minute for 30 minutes. The final concentration of reagents in the reaction are 25 mM Hepes pH 7.6, 25 mM KCl, 2 mM MgCl2, 1.4 mM 2-mercaptoethanol, 0.025% BSA, 0.01% Tween-20, 0.15 mM NADP+, 5 mM glucose, 0.4 mM ATP, 4 U/ml G6PDH, 0.1 mM resazurin, 10 nM GST-GCK, 10 nM FLAG-GKRP, diaphorase (0.1 mg/mL). Data are normalized to DMSO-treated control columns with (maximum signal) and without (minimum signal) enzyme.

Hexokinase-4 (Homo sapiens) + Glucokinase regulatory protein (Homo sapiens), sequence (P35557 whole entry, looked up): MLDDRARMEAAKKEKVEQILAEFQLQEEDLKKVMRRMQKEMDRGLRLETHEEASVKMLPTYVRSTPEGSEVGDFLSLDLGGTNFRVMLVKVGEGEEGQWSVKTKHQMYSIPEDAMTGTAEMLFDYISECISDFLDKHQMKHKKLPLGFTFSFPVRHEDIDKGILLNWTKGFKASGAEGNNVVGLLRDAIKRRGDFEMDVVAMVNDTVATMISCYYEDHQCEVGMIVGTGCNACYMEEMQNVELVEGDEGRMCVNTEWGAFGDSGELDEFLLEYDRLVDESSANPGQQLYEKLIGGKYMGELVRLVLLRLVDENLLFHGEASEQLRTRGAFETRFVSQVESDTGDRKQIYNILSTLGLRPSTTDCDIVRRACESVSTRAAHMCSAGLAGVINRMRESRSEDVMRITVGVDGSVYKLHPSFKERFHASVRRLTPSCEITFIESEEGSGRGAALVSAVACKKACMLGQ
Hexokinase-4 (Homo sapiens) + Glucokinase regulatory protein (Homo sapiens), sequence (Q14397 whole entry, looked up): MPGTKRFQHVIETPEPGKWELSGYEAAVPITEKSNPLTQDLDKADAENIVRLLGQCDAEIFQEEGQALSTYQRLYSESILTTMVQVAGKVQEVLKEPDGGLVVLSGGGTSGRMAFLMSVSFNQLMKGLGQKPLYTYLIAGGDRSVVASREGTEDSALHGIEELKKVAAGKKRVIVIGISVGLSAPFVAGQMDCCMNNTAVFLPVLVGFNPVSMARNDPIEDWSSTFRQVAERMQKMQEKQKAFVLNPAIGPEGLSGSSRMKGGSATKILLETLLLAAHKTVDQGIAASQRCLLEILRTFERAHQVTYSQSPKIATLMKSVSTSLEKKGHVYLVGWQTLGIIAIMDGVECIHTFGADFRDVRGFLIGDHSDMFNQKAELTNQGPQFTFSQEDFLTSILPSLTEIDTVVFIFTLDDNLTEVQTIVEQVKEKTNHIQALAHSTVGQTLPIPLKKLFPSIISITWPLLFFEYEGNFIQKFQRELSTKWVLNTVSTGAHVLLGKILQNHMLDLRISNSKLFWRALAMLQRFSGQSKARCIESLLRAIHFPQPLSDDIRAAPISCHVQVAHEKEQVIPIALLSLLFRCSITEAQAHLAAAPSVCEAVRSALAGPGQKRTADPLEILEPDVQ

Question: How did the “activity change, positive = activation” value turn out when `CCN(Cc1ccncc1)C(=O)C(CO)c1ccccc1` (stereo not given) was run?
Answer: Its value is -3.96%.

Question: Which “activity change, positive = activation” value does the source give for `CN(C)CC[C@@H](c1ccc(Br)cc1)c1ccccn1` here?
Answer: Its value is -8.06%.

Question: Which “activity change, positive = activation” value does the source give for `OC(CCN1CCCCC1)(c1ccccc1)C1CCCCC1` (stereo not given) here?
Answer: Its value is -0.545%.

Question: With `CCC(=O)c1ccc2c(c1)N(CCCN(C)C)c1ccccc1S2` as the molecule, how does the “activity change, positive = activation” value read?
Answer: Its value is 2.1%.

Question: Which “activity change, positive = activation” value does the source give for `CN1C[C@H](C(=O)N[C@]2(C)O[C@@]3(O)[C@@H]4CCCN4C(=O)[C@H](Cc4ccccc4)N3C2=O)C[C@@H]2c3cccc4[nH]cc(c34)C[C@H]21` here?
Answer: The value was -19.1%.

Question: How did the “activity change, positive = activation” value turn out when `O=C1CC2(CCCC2)CC(=O)N1CCCCN1CCN(c2ncccn2)CC1` was run?
Answer: The value was -3%.

Question: Which “activity change, positive = activation” value does the source give for `CC(C)COCC(CN(Cc1ccccc1)c1ccccc1)N1CCCC1` (stereo not given) here?
Answer: Its value is -4.34%.

Question: `CC(=O)OCC1=C(C(=O)O)N2C(=O)[C@@H](NC(=O)Cc3cccs3)[C@H]2SC1` was tested. Which “activity change, positive = activation” value did it give?
Answer: Its value is -6.84%.

Question: With `CCn1cc(C(=O)O)c(=O)c2cc3c(cc21)OCO3` as the molecule, how does the “activity change, positive = activation” value read?
Answer: The value was -0.183%.

Question: How did the “activity change, positive = activation” value turn out when `Cc1ccc(Cl)c(Nc2ccccc2C(=O)O)c1Cl` was run?
Answer: The value was 1.17%.

Question: With `CCCC(C(=O)OCCN(CC)CC)(c1ccccc1)c1ccccc1` as the molecule, how does the “activity change, positive = activation” value read?
Answer: Its value is 2.16%.

Question: `N[C@@H](COP(=O)(O)O)C(=O)O` was tested. Which “activity change, positive = activation” value did it give?
Answer: Its value is -4.82%.

Question: With `COC(=O)[C@H]1[C@H]2C[C@@H]3c4[nH]c5cc(OC)ccc5c4CCN3C[C@H]2C[C@@H](OC(=O)c2cc(OC)c(OC)c(OC)c2)[C@@H]1OC` as the molecule, how does the “activity change, positive = activation” value read?
Answer: The value was -30.6%.

Question: For `c1cc(CN2CCCCC2)cc(OCCCNc2nc3ccccc3s2)c1`, which “activity change, positive = activation” value is on record?
Answer: Its value is -3.97%.

Question: How did the “activity change, positive = activation” value turn out when `Nc1nc(N)c2nc(-c3ccccc3)c(N)nc2n1` was run?
Answer: Its value is 1.71%.

Question: For `O=C(CCNNC(=O)c1ccncc1)NCc1ccccc1`, which “activity change, positive = activation” value is on record?
Answer: Its value is -3.16%.

Question: `C[n+]1cc2c3c(ccc2c2ccc4cc5c(cc4c21)OCO5)OCO3` was tested. Which “activity change, positive = activation” value did it give?
Answer: The value was -62%.

Question: Which “activity change, positive = activation” value does the source give for `COCCOC(=O)C1=C(C)NC(C)=C(C(=O)OC(C)C)C1c1cccc([N+](=O)[O-])c1` (stereo not given) here?
Answer: Its value is -6.91%.

Question: For `Cc1ccc(S(=O)(=O)NC(=O)NN2CCCCCC2)cc1`, which “activity change, positive = activation” value is on record?
Answer: Its value is 1.04%.

Question: How did the “activity change, positive = activation” value turn out when `c1ccc2c(c1)CCCC2C1=NCCN1` (stereo not given) was run?
Answer: Its value is -5.73%.

Question: How did the “activity change, positive = activation” value turn out when `C[C@@H](O)[C@H]1C(=O)N2C(C(=O)O)=C(SCCN=CN)C[C@H]12` was run?
Answer: The value was -6.52%.

Question: How did the “activity change, positive = activation” value turn out when `COc1ccc2c(c1OC)C(=O)O[C@@H]2[C@H]1c2c(cc3c(c2OC)OCO3)CCN1C` was run?
Answer: The value was -6.95%.

Question: With `O=C(O)CP(=O)(O)O` as the molecule, how does the “activity change, positive = activation” value read?
Answer: The value was 1.21%.

Question: `CC(=O)Oc1cc(C(C)C)c(OCCN(C)C)cc1C` was tested. Which “activity change, positive = activation” value did it give?
Answer: The value was -0.894%.

Question: How did the “activity change, positive = activation” value turn out when `Cc1nc2c([nH]1)c(=O)n(C)c(=O)n2Cc1ccco1` was run?
Answer: The value was -2.7%.

Question: How did the “activity change, positive = activation” value turn out when `CCCCNC(=O)NS(=O)(=O)c1ccc(C)cc1` was run?
Answer: The value was -0.0205%.

Question: For `C[C@]12CCC(=O)C=C1CC[C@@H]1[C@@H]2CC[C@@]2(C)[C@H]1CC[C@]2(O)C(=O)CO`, which “activity change, positive = activation” value is on record?
Answer: Its value is -3.96%.

Question: For `Cc1nc2ccccn2c(=O)c1CCN1CCC(C(=O)c2ccc(F)cc2)CC1`, which “activity change, positive = activation” value is on record?
Answer: The value was 0.464%.

Question: How did the “activity change, positive = activation” value turn out when `Cc1scc2c1N(C(=O)CN1CCN(C)CC1)c1ccccc1NC2=O` was run?
Answer: Its value is 3.85%.

Question: With `CCn1ccnc1CC1COc2ccccc2O1` (stereo not given) as the molecule, how does the “activity change, positive = activation” value read?
Answer: The value was -2.97%.

Question: With `CC(C)(C)NCC(O)c1cc(O)cc(O)c1` (stereo not given) as the molecule, how does the “activity change, positive = activation” value read?
Answer: The value was -1.55%.

Question: Which “activity change, positive = activation” value does the source give for `NC(Cc1ccc(Cl)cc1)C(=O)O` (stereo not given) here?
Answer: Its value is 1.21%.

Question: How did the “activity change, positive = activation” value turn out when `OCCN1CCN(CCCN2c3ccccc3C=Cc3ccccc32)CC1` was run?
Answer: The value was -6.17%.

Question: With `OCCN1CCN(CC/C=C2/c3ccccc3Sc3ccc(C(F)(F)F)cc32)CC1` as the molecule, how does the “activity change, positive = activation” value read?
Answer: Its value is -6.68%.

Question: `C(=C\c1ccccc1)/CN1CCN(C(c2ccccc2)c2ccccc2)CC1` was tested. Which “activity change, positive = activation” value did it give?
Answer: The value was -1.4%.

Question: With `COCCc1ccc(OCC(O)CNC(C)C)cc1` (stereo not given) as the molecule, how does the “activity change, positive = activation” value read?
Answer: The value was 3.72%.

Question: For `COc1ccc([C@@H]2Sc3ccccc3N(CCN(C)C)C(=O)[C@@H]2OC(C)=O)cc1`, which “activity change, positive = activation” value is on record?
Answer: Its value is 3.77%.

Question: How did the “activity change, positive = activation” value turn out when `O=C1NCN(c2ccccc2)C12CCN(CCCC(c1ccc(F)cc1)c1ccc(F)cc1)CC2` was run?
Answer: Its value is -0.543%.

Question: How did the “activity change, positive = activation” value turn out when `Cc1nc2sccn2c(=O)c1CCN1CCC(=C(c2ccc(F)cc2)c2ccc(F)cc2)CC1` was run?
Answer: The value was -0.693%.

Question: With `C[N+](C)(C)CCOC(N)=O` as the molecule, how does the “activity change, positive = activation” value read?
Answer: The value was -4.74%.
